Data as given in PubChem BioAssay (Tox21).
Results filed as inconclusive are left out. Unmarked numbers belong to inactive results. Active and inactive are the calls of the source. The call rests on the fitted dose curve; in most records, active means well fitted cell-killing curve with a large enough effect in the repeat runs; inconclusive means weak or mixed curves, or effect the other way; inactive means flat fitted curve, though single readings scatter.

Experiment: qHTS assay to identify small molecule antagonists of the androgen receptor (AR) signaling pathway using the MDA cell line in the presence of 0.5 nM R1881 - cell viability counter screen (AID 1259242); further: nearly all actives have a fitted effect of over 45% in size
Details: MDA-kb2 viability, CellTiter-Fluor protease fluorescence, 16 h; series mostly up to 92.4 µM; viability change, negative = cytotoxic: at the top concentration
Source text: U.S. Tox21 Program National Center for Advancing Translational Sciences [NCATS] NIH Chemical Genomics Center [NCGC] U.S. Environmental Protection Agency [EPA] National Institutes of Environmental Health Sciences [NIEHS] National Toxicology Program [NTP] U.S. Food and Drug Administration [FDA] Tox21 Assay Overview: Androgen receptor (AR) is an important member of the nuclear receptor family. Its signaling plays a critical role in AR-dependent prostate cancer and other androgen related diseases. Considerable attention has been given in the past decades to develop methods to study and screen for the environmental chemicals that have the potential to interfere with metabolic homeostasis, reproduction, developmental and behavioral functions. Therefore AR binding assay for screening androgen antagonists can be used to identify potential endocrine disruptors. MDA-kb2 cells (from ATCC, deposited by Wilson et al.) were used to screen for AR inhibitors against Tox21 compound libraries. These cells are human breast carcinoma cells that were stably transfected with a luciferase reporter gene under control of the MMTV promoter that contains response elements for both androgen receptor (AR) and glucocorticoid receptor (GR). The current screening for identification of AR inhibitors against Tox21 libraries used lower concentration of (0.5 nM) R1881 as a stimulator. The cytotoxicity of the Tox21 compound libraries against MDA-kb2 cell line was tested by measuring live-cell protease activity using CellTiter-Fluor assay in the same wells.
Tox21 Assay Protocol Summary: MDA-kb2 cells (cells cultured without CO2) were dispensed at 3,000 cells/well in 4 uL of culture medium into white wall/solid-bottom 1536-well plates (Corning Life Sciences, Corning, NY) using a Multidrop Combi (ThermoFisher Scientific, Waltham, MA) dispenser. After the assay plates were incubated at a 37C and 0% CO2 for 5 hr, 23 nL of compounds dissolved in DMSO, positive controls or DMSO only was transferred to the assay plate by a Pintool station (Kalypsys, San Diego, CA). The transfer of compounds was followed by the addition of 1 uL of 0.5 nM (final concentration) agonist (R1881)/culture medium using a Flying Reagent Dispenser (FRD, Aurora Discovery, San Diego, CA). The plates were incubated at 37C and 0% CO2 for 16 hr. For cytotoxicity assay, 1 uL of CellTiter-Fluor reagent (Promega Corporation, Madison, WI) was added to each well using the FRD and after 30 min incubation at 37C and 0% CO2, The fluorescence intensity was measured using ViewLux plate reader (PerkinElmer, Shelton, CT).
On the % scale 0 is the no-effect control and ±100 the full control effect; potency means the concentration at half of the fitted maximal effect.

Compound	viability change, negative = cytotoxic	Potency
CCOP(=S)(OCC)SCS(=O)(=O)CC	2.27%	–
COP(=S)(OC)Oc1cc(Cl)c(Br)cc1Cl	-15.2%	–
O=[N+]([O-])c1cc(Cl)ccc1Cl	1.34%	–
C[CH2][Hg][N]1C(=O)C2C(C1=O)C1(Cl)C(Cl)=C(Cl)C2(Cl)C1(Cl)Cl (stereo not given)	–	13 µM (active)
N#CSCSC#N	–	62.5 µM (active)
CC(C)CC(C)N (stereo not given)	-0.0362%	–
SCc1ccco1	-3.95%	–
CC(=O)[O-].CC(=O)[O-].[Hg+2]	–	7.7 µM (active)
C=CC(=O)OCC(COC(=O)C=C)(COC(=O)C=C)COC(=O)C=C	–	13.7 µM (active)
O=C(CCCN1CCC2(CC1)C(=O)NCN2c1ccccc1)c1ccc(F)cc1	-15.9% [at 42.5 µM]	–
COC12CC[C@@]3(C[C@@H]1C(C)(O)C(C)(C)C)[C@H]1Cc4ccc(O)c5c4[C@@]3(CCN1CC1CC1)[C@H]2O5 (stereo not given in full)	–	54.1 µM (active)
BrC(Br)Br	1.17%	–
Clc1ccc(C(c2ccccc2Cl)C(Cl)(Cl)Cl)cc1 (stereo not given)	–	inactive
CC(C)C(=O)Cl	-3.77%	–
O=[N+]([O-])O.O=[N+]([O-])O.[Cd]	5.42%	–
COCC(=O)N(c1c(C)cccc1C)[C@H](C)C(=O)OC	0.993%	–
O=[N+]([O-])c1ccc2ccc3cccc4ccc1c2c34	-14%	–
COc1ccc([N+](=O)[O-])cc1O	3.09% [at 42.5 µM]	–
CC(=O)c1cc(C(C)(C)C)cc2c1CCC2(C)C	-2.81%	–
CC(=O)OC1(c2ccccc2)CCN(CCc2ccccc2)CC1	-19.8%	–

Compound	viability change, negative = cytotoxic	Potency
CC(C)(C)c1cc([N+](=O)[O-])cc(C(C)(C)C)c1O	–	13.7 µM (active)
O=c1c(C2CC(c3ccc(-c4ccc(Br)cc4)cc3)Cc3ccccc32)c(O)sc2ccccc12 (stereo not given)	-27% [at 42.5 µM]	–
COC[C@H](C)N(C(=O)CCl)c1c(C)csc1C	0.0483%	–
C1CCC2CCCCC2C1 (stereo not given)	3.59%	–
CCCCCCCCCCCCCCCC[N+](C)(C)C	–	38.6 µM (active)
CCOCn1c(-c2ccc(Cl)cc2)c(C#N)c(Br)c1C(F)(F)F	–	5.45 µM (active)
ClC1=C(Cl)[C@]2(Cl)[C@@H]3[C@@H](Cl)[C@H](Cl)C[C@@H]3[C@@]1(Cl)C2(Cl)Cl	0.841%	–
N#CCCSCCC#N	2.84%	–
COP(=O)(CCC(=O)NCO)OC	5.59%	–
CC1(C)CN=C(NN=C(/C=C/c2ccc(C(F)(F)F)cc2)/C=C/c2ccc(C(F)(F)F)cc2)NC1	–	24.3 µM (active)
CCCN(CC)CC1COC2(CCC(C(C)(C)C)CC2)O1 (stereo not given)	-2.36%	–
O=c1[nH]c2ccccc2n1CCCN1CCC(n2c(=O)[nH]c3cc(Cl)ccc32)CC1	-16.6% [at 42.5 µM]	–
O=[N+]([O-])c1c2ccccc2cc2ccccc12	-7.07%	–
O=C(O)COc1nc(Cl)c(Cl)cc1Cl	7.03%	–
NNC(=O)c1ccccc1	1.14%	–
CC[C@H](C)[C@H]1O[C@]2(C=C[C@@H]1C)C[C@@H]1C[C@@H](C/C=C(\C)[C@@H](O[C@H]3C[C@H](OC)[C@@H](O[C@H]4C[C@H](OC)[C@@H](O)[C@H](C)O4)[C@H](C)O3)[C@@H](C)/C=C/C=C3\CO[C@@H]4[C@H](O)C(C)=C[C@@H](C(=O)O1)[C@]34O)O2	–	36.1 µM (active)
BrC(Br)C(Br)(Br)Br	-14.5%	–
ClC(Cl)=C(Cl)Cl	3.64%	–
Cc1cc(SCc2sc(-c3ccc(C(F)(F)F)c(F)c3)nc2C)ccc1OCC(=O)O	-2.22%	–
Oc1cccc(-c2ccccc2)c1	0.894%	–
